The nature of experiment [1]: A CellTox Green Cytotoxicity Assay to monitor cytotoxicity in HepG2 cells - 32 hour (AID 1224883). Also: nearly all actives have a fitted effect of over 50% in size. Also: potency is read from the fitted curve at half-maximal effect. As to conditions: CellTox Green fluorescence; series mostly up to 76.8 µM. In short, it runs like this: (§1)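 Real-time, homogeneous cytotoxicity readout: dead-cell DNA staining by CellTox Green in HepG2 monolayers, fluorescence measured at timed intervals up to 40 h of continuous compound exposure.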

Experiment [2] can be described thus: A CellTox Green Cytotoxicity Assay to monitor cytotoxicity in HEK293 cells - 8 hour (AID 1224884). Also: nearly all actives have a fitted effect of over 35% in size. Also: potency is read from the fitted curve at half-maximal effect. As to conditions: CellTox Green fluorescence; series mostly up to 76.8 µM. The method, boiled down:
(§2)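 Cytotoxicity was tracked continuously in HEK293 cells by a DNA-binding dye excluded from viable cells. Compounds were transferred in DMSO 5 h after seeding; fluorescence was recorded at intervals up to 40 h.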

A short description of experiment [3]: qHTS RealTime-Glo MT Cell Viability Assay in HepG2 cells - 16 hour (AID 1224885). Also: nearly all actives have a fitted effect of over 50% in size. Also: potency is read from the fitted curve at half-maximal effect. As to conditions: RealTime-Glo luminescence; series mostly up to 76.8 µM. The method, boiled down: (§3)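 qHTS, HepG2, 600 cells/well, RealTime-Glo (NanoLuc + prosubstrate) added with cells; 5 h preincubation; DMSO compound addition; 37 C; luminescence at 0/8/16/24/32/40 h.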
For orientation: Quantitative high-throughput screening tests each substance at several concentrations.

Experiment [4] can be described thus: qHTS RealTime-Glo MT Cell Viability Assay in HEK293 cells - 24 hour (AID 1224886). Also: nearly all actives have a fitted effect of over 50% in size. Also: potency is read from the fitted curve at half-maximal effect. To be noted: RealTime-Glo luminescence; series mostly up to 76.8 µM. The method, boiled down:
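Assay medium contained NanoLuc luciferase plus cell-permeant prosubstrate, added with HEK293 cells at 600 cells/well. After 5 h at 37 C/5% CO2 compounds were added; plates stayed at 37 C for 40 h with serial luminescence reads.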

Experiment [5] in a line: qHTS RealTime-Glo MT Cell Viability Assay in HEK293 cells - 8 hour (AID 1224887). Also: nearly all actives have a fitted effect of over 50% in size. Also: potency is read from the fitted curve at half-maximal effect. As to conditions: RealTime-Glo luminescence; series mostly up to 76.8 µM. The method, boiled down: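 Nonlytic bioluminescent viability monitoring. HEK293 at 600 cells/well with reagent; 5 h settle; compound transfer by pintool; plates held at 37 C and read at set time points.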
A short description of experiment [6]: A CellTox Green Cytotoxicity Assay to monitor cytotoxicity in HEK293 cells - 16 hour (AID 1224888). Also: nearly all actives have a fitted effect of over 35% in size. Also: potency is read from the fitted curve at half-maximal effect. As to conditions: CellTox Green fluorescence; series mostly up to 76.8 µM. The method, boiled down:
as §2

Experiment [7] is described as follows: A CellTox Green Cytotoxicity Assay to monitor cytotoxicity in HepG2 cells - 8 hour (AID 1224890). Also: nearly all actives have a fitted effect of over 45% in size. Also: potency is read from the fitted curve at half-maximal effect. To be noted: CellTox Green fluorescence; series mostly up to 76.8 µM. The method, boiled down:
as §1

The nature of experiment [8]: qHTS assay to identify small molecule antagonists of the estrogen receptor alpha (ER-alpha) signaling pathway using the BG1 cell line in the presence of 0.1 nM 17-beta-estradiol - cell viability counter screen (AID 1259241). Also: nearly all actives have a fitted effect of over 40% in size. Also: potency is read from the fitted curve at half-maximal effect. To be noted: VM7Luc4E2 (BG1) viability, CellTiter-Fluor protease, 22 h, 0.1 nM estradiol agonist added; series mostly up to 92.4 µM. In short, it runs like this: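 VM7Luc4E2 cells (endogenous full-length ER-alpha, 4xERE-luciferase), cultured 5 days in charcoal-stripped serum, exposed to compounds with 0.1 nM 17beta-estradiol (final) for 22 hr at 37C. Viability read in same wells as live-cell protease fluorescence after 30 min.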

A short description of experiment [9]: qHTS assay to identify small molecule antagonists of the androgen receptor (AR) signaling pathway using the MDA cell line in the presence of 0.5 nM R1881 - cell viability counter screen (AID 1259242). Also: nearly all actives have a fitted effect of over 45% in size. Also: potency is read from the fitted curve at half-maximal effect. To be noted: MDA-kb2 viability, CellTiter-Fluor protease fluorescence, 16 h; series mostly up to 92.4 µM. The method, boiled down:
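Cytotoxicity toward MDA-kb2 cells is measured by CellTiter-Fluor live-cell protease fluorescence after 16 hr compound exposure at 37C in the presence of 0.5 nM R1881 stimulator.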

Experiment [10] can be described thus: qHTS RealTime-Glo MT Cell Viability Assay in HepG2 cells - 0 hour (AID 1224889). Also: nearly all actives have a fitted effect of over 50% in size. As to conditions: RealTime-Glo luminescence; series mostly up to 76.8 µM. The method, boiled down: as §3

Records with an inconclusive call do not appear. The source made the active and inactive calls. Calls follow the shape of the dose curve; as a rule, active = well fitted curve in the direction sought with a large enough effect in the repeat runs; inconclusive = weak or mixed curves; inactive = no such curve, though single readings can be large; an effect the other way counts as inactive or inconclusive.

For `Cc1cc(O)c2ccccc2c1O`, the Potency is 13.4 µM (active) in [1]; 9.52 µM (active) in experiment [2]; 13.4 µM (active) in experiment [3]; 7.56 µM (active) in experiment [4]; 5.35 µM (active) in [5]; 9.52 µM (active) in experiment [6]. For the same molecule, the results for the Potency in experiment [7], in [8] and in [9] were 21.3 µM (active), 29.8 µM (active) and 18.8 µM (active), respectively.

As for `CCCCC(CC)CN=C(N)NC(N)=NCCCCCCN=C(N)NC(N)=NCC(CC)CCCC` (centres undefined), the Potency in experiment [1] is 8.49 µM (active); in experiment [2], 13.4 µM (active); in [3], 10.7 µM (active); in experiment [4] it was 5.35 µM (active); in experiment [5] it was 8.49 µM (active); in experiment [6], 8.49 µM (active). Further, the Potency in experiment [7] is 10.7 µM (active); in [8], 29.8 µM (active).

On to `OC1(c2ccc(Cl)c(C(F)(F)F)c2)CCN(CCCC(c2ccc(F)cc2)c2ccc(F)cc2)CC1`, for which the Potency is 8.49 µM (active) in [1]; 21.3 µM (active) in experiment [2]; 10.7 µM (active) in experiment [3]; 9.52 µM (active) in experiment [4]; 23.9 µM (active) in experiment [6]; 33.5 µM (active) in experiment [8]. The Potency in experiment [9] was 13.3 µM (active). For the same molecule, the Potency entry in [10] is “inactive”.

Consider `Cc1c(C)c2c(c(C)c1O)CCC(C)(COc1ccc(CC3SC(=O)NC3=O)cc1)O2` (centres undefined), for which the Potency entry in experiment [1], in experiment [2], in experiment [3], in experiment [6], in experiment [10] and in experiment [7] was “inactive” each time. Moreover, the Potency entry in experiment [8] and in experiment [9] was “inactive” throughout. In addition, the Potency in experiment [4] was 43.6 µM (active).

In the case of `Oc1c(Cl)cc(Cl)c2cccnc12`, in experiment [1], the Potency was 9.52 µM (active). Further, the Potency result in [2], in [3], in [5], in experiment [6], in [10] and in experiment [7] was “inactive” throughout. The Potency entry in [8] and in experiment [9] was “inactive” each time.

Regarding `CCC(Cl)C(Cl)C(Cl)CC(Cl)C(Cl)C(C)Cl` (centres undefined), the Potency entry in experiment [1], in experiment [2], in experiment [3], in [4], in experiment [6] and in experiment [10] was “inactive” throughout. In addition, the Potency result in experiment [8] and in experiment [9] was “inactive” throughout.

With `CCCCc1oc2ccc(NS(C)(=O)=O)cc2c1C(=O)c1ccc(OCCCN(CCCC)CCCC)cc1`, the Potency was 19 µM (active) in experiment [1]; 23.9 µM (active) in experiment [2]; 19 µM (active) in [3]; 10.7 µM (active) in experiment [4]; 23.9 µM (active) in experiment [6].

As for `O=c1cccccc1O`, the Potency result in [1], in experiment [2], in [3], in [5], in experiment [6] and in experiment [10] was “inactive” each time. The Potency entry in [7], in experiment [8] and in [9] was “inactive” each time.

Regarding `CC(=O)SC[C@@H](Cc1ccccc1)C(=O)NCC(=O)OCc1ccccc1`, the Potency entry in [1], in experiment [2], in experiment [3], in experiment [5], in experiment [6] and in experiment [10] was “inactive” throughout. For the same molecule, the Potency entry in experiment [7], in experiment [8] and in experiment [9] was “inactive” throughout.

Turning to `Cc1[nH]nc2c1N=C(c1ccccc1Cl)c1cc([N+](=O)[O-])ccc1N2`, the Potency result in [1], in experiment [2], in [3], in experiment [5], in [6] and in experiment [10] was “inactive” each time. Further, the Potency result in experiment [7] is “inactive”. Moreover, the Potency in experiment [8] and in experiment [9] was 27.3 µM (active) each time.

Turning to `Oc1cccc2cc3cccc(O)c3c(O)c12`, the Potency entry in experiment [1], in [2], in experiment [3], in experiment [4], in [6] and in experiment [10] was “inactive” in each case. Besides, the Potency result in experiment [8] and in experiment [9] was “inactive” in each case.

On to `CNc1ccc(O)cc1`, for which the Potency was 54.8 µM (active) in experiment [1]; 48.9 µM (active) in experiment [3]; 12.3 µM (active) in experiment [4]; 15.5 µM (active) in experiment [5]; 21.6 µM (active) in experiment [8]; 61 µM (active) in experiment [9]. Further, the Potency entry in [2] and in experiment [6] was “inactive” each time.

Turning to `NNc1nc(-c2ccc(N)cc2)cs1`, the Potency result in [1], in [2], in experiment [3], in experiment [5], in experiment [6] and in experiment [7] was “inactive” each time.

`[Cl][Au]([Cl])[Cl]`: the Potency in experiment [1] is 11 µM (active); in [3], 15.5 µM (active); in experiment [4], 3.89 µM (active); in experiment [6] it was 49 µM (active); in experiment [8] it was 68.6 µM (active); in experiment [9] it was 24.3 µM (active). Further, the Potency result in experiment [2] and in [10] was “inactive” each time.

In the case of `O=C(c1ccc(O)cc1O)c1ccc(O)cc1O`, the Potency result in [1], in experiment [2], in experiment [5], in experiment [6], in [10] and in experiment [7] was “inactive” throughout. The Potency entry in [8] and in [9] was “inactive” each time.

Take `OCCCCCCCCCCCCBr`: the Potency result in [1], in experiment [2], in experiment [5], in experiment [6], in experiment [10] and in experiment [7] was “inactive” in each case. For the same molecule, the Potency entry in experiment [8] and in [9] was “inactive” each time.

With `CCCCCCCCCCCCCCCCCC[N+](C)(C)C`, the Potency in experiment [1] is 49.1 µM (active); in experiment [2], 39 µM (active); in [4], 19.6 µM (active); in [5] it was 49.1 µM (active); in [6], 49.1 µM (active). Besides, the Potency result in experiment [10] and in experiment [8] was “inactive” in each case.

For the molecule `CCCCCCCCCCCC(=O)NCCCN(C)C`, the Potency in experiment [1] was 24.5 µM (active); in experiment [2] it was 54.9 µM (active); in experiment [5], 49 µM (active); in experiment [6], 54.9 µM (active); in experiment [7], 54.9 µM (active). In addition, in experiment [10], the Potency result was “inactive”.

Take `O=C(Nc1cccc(C(F)(F)F)c1)c1cc(Br)cc(Br)c1O`: the Potency in [1] is 17.4 µM (active); in [4] it was 4.9 µM (active). The Potency result in [2], in experiment [5], in [6], in [7] and in experiment [8] was “inactive” each time.

For the origin of these results see PubChem BioAssay (Tox21).
